A short description of test [1]: Quantitative High-Throughput drug screen in 47 multiple myeloma cell lines against the NCATS MIPE library collection: OPM2_DSMZ cell viability assay (AID 1919872). Note: nearly all actives have a fitted effect of over 30% in size. Note: potency is the fitted concentration of half-maximal effect. The method in brief: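 Luminescent ATP measurement with CellTiter-Glo gives viability, scaled between DMSO-only wells (100%) and media-only wells (0%). Cells, 500 per well, faced library compounds for 48 hours at 37C.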

Test [2] can be described thus: Quantitative High-Throughput drug screen in 47 multiple myeloma cell lines against the NCATS MIPE library collection: KMS11_JCRBsus cell viability assay (AID 1919873). Note: nearly all actives have a fitted effect of over 50% in size. Note: potency is the fitted concentration of half-maximal effect. The method in brief: (§1)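 ATP-based CellTiter-Glo luminescence after 48 h drug exposure (37 °C, 5% CO2) of 500 myeloma cells per well. DMSO-only wells set 100% viability, media-only wells 0%; MIPE 4.0 library added by pin tool.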

Test [3] in a line: Quantitative High-Throughput drug screen in 47 multiple myeloma cell lines against the NCATS MIPE library collection: KMS28BM_JCRB cell viability assay (AID 1919874). Note: nearly all actives have a fitted effect of over 35% in size. Note: potency is the fitted concentration of half-maximal effect. The gist of the method:
as §1

Test [4] in a line: qHTS drug screen for cell cycle checkpoint inhibitors in PARPi-resistant BRCA-mutant ovarian cancer cell lines. (AID 1963452; calls by dose curve). The note with it: PEO1/OlaR viability, CellTiter-Glo luminescence, 96 h, stronger effect = lower value. The gist of the method: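 PEO1, PEO4 and PEO1/OlaR ovarian cancer cells, 600 per well, exposed 96 h at 37C to a dilution series. Viability read by CellTiter-Glo luminescence, normalized to DMSO and empty wells; activity summarized as Z-AUC.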

Test [5] in a line: qHTS profiling for inhibitors of Plasmodium falciparum proliferation (AID 504749).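 For activity, negative = inhibition: 0% = DMSO vehicle and full inhibition = artemisinin control.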 Note: nearly all actives have a fitted effect of over 60% in size. Note: potency is the fitted concentration of half-maximal effect. Particulars: P. falciparum in erythrocytes, SYBR Green DNA, 72 h, at 28.7 µM (top of the series). The method in brief: (§2)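 SYBR Green fluorescence of parasite DNA, read after lysis and overnight dark incubation, measured growth over 72 h in erythrocyte culture at 0.3% parasitemia and 2.5% hematocrit. Data normalised to DMSO and 0.29 uM artemisinin, with plate-drift correction.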

The subject of a further test is 3D7. The test is described as above. Particulars: P. falciparum in erythrocytes, SYBR Green DNA, 72 h; series mostly up to 28.7 µM. The method in brief:
as §2

Another test relates to 7G8. The test is described as above. The note with it: P. falciparum in erythrocytes, SYBR Green DNA, 72 h; series mostly up to 28.7 µM. The method in brief:
as §2

Test [6] in a line: qHTS for identification of novel therapeutic agents for treatment of microphthalmiaassociated transcription factor (MiT) renal cell carcinoma (RCC) (AID 1963991). Particulars: CellTiter-Glo, 48 h, stronger effect = lower value. The method in brief: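 Three TFE3-fusion RCC cell lines (UOK109, UOK124, UOK145), 500 cells/well, were exposed to the 1912-compound MIPE 4.0 library for 48 hours at 37 C. Viability was read by CellTiter-Glo luminescence, normalised to DMSO (100%) and empty wells (0%), with 11-concentration curve fits.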

A further test deals with AA1029. As to the kind of experiment: qHTS profiling for inhibitors of Plasmodium falciparum proliferation (AID 504749).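 For activity, negative = inhibition: 0% = DMSO vehicle and full inhibition = artemisinin control.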 Note: nearly all actives have a fitted effect of over 60% in size. Note: potency is the fitted concentration of half-maximal effect. The note with it: P. falciparum in erythrocytes, SYBR Green DNA, 72 h; series mostly up to 28.7 µM. The gist of the method:
as §2

The mark [7] stands for this setting: measured here: PEO1 parental Z-AUC.
Where [8] appears, read: TFE3-RCC UOK109 viability, measured here: UOK109 Z-AUC.
Setting [9] is: TFE3-RCC viability, measured here: UOK124 Z-AUC.
The mark [10] stands for this setting: TFE3-RCC viability, measured here: UOK145 Z-AUC.

Inconclusive results are not listed. Active and inactive are the calls of the source. Unless noted, calls come from the whole dose curve; as a rule, active = well fitted curve in the direction sought with a large enough effect; inconclusive = small, poorly fitted or top-dose-only effect, or another doubt; inactive = no such curve, though single readings can be large; an effect the other way counts as inactive or inconclusive.

Regarding `O=C(N[C@H](CO)[C@H](O)c1ccc([N+](=O)[O-])cc1)C(Cl)Cl`, the Potency result in test [1] and in test [2] was “inactive” throughout.
In the case of `CCCc1nc(C)c2c(=O)[nH]c(-c3cc(S(=O)(=O)N4CCN(CC)CC4)ccc3OCC)nn12`, the Potency in test [1] is 5.9 µM (active); in [2] it was 2.96 µM (active); in test [3] it was 3.72 µM (active); in the test on 7G8, 7.08 µM (active). The Z-AUC in [4] is 1.15 (inactive); in test [4] (setting [7]), 0.477; in test [4] (measured here: PEO4 Z-AUC) it was 0.621. Further, the figures for the activity, negative = inhibition in [5] (parasite line A) and in test [5] (parasite line B) were -13.4% (inactive) and -10.2% (inactive), respectively. Moreover, the Potency result with 3D7 is “inactive”.
Take `O=S(=O)(O)CCS`: the Potency result (in [1]; in test [2]; in test [3]; with 3D7; with 7G8; in the test with AA1029) was “inactive” throughout. The Z-AUC is 0.603 (inactive) in test [4], 1.56 in test [4] (setting [7]) and 1.53 in [4] (measured here: PEO4 Z-AUC). Moreover, the z-score in test [6] (setting [8]) was -0.566; in test [6] (setting [9]), 1.05; in test [6] (setting [10]) it was -0.757. For the same molecule, the values for the activity, negative = inhibition in test [5] (parasite line A) and in test [5] (parasite line B) were 8.7% (inactive) and 5.78% (inactive), respectively.
Take `CCN[C@H]1C[C@H](C)S(=O)(=O)c2sc(S(N)(=O)=O)cc21`: the Potency entry in [1], in test [2] and in test [3] was “inactive” in each case. The Z-AUC in test [4] was 1.11 (inactive); in test [4] (setting [7]), 0.588; in [4] (measured here: PEO4 Z-AUC) it was 0.622. The z-score was found to be 0.833 in test [6] (setting [8]), 0.48 in [6] (setting [9]) and 0.605 in test [6] (setting [10]).
For the molecule `CN(CCOc1ccc(CC2SC(=O)NC2=O)cc1)c1ccccn1` (stereo not given), the Potency entry (in test [1]; in [2]; in test [3]; in the test with 3D7; in the test on 7G8; in the test on AA1029) was “inactive” in each case. The Z-AUC in test [4] was 0.844 (inactive); in test [4] (setting [7]) it was 0.498; in [4] (measured here: PEO4 Z-AUC), 0.826. The values for the z-score in test [6] (setting [8]), in test [6] (setting [9]) and in test [6] (setting [10]) were 1.36, 0.588 and 0.764, respectively. Further, the activity, negative = inhibition in test [5] (parasite line A) was -1.7% (inactive); in test [5] (parasite line B) it was -10% (inactive).
`CNS(=O)(=O)CCc1ccc2[nH]cc(C3CCN(C)CC3)c2c1`: the Potency entry in test [1], in [2] and in test [3] was “inactive” in each case.
Consider `CCCc1cc(C(N)=S)ccn1`, for which the Potency result (in [1]; in test [2]; in [3]; in the test on 3D7; in the test on 7G8; in the test with AA1029) was “inactive” in each case. For the same molecule, the Z-AUC was 1.52 (inactive) in [4], 1.53 in [4] (setting [7]) and 1.99 in [4] (measured here: PEO4 Z-AUC). The z-score stood at 1.43 in test [6] (setting [8]), 0.537 in [6] (setting [9]) and 0.979 in test [6] (setting [10]). In addition, the activity, negative = inhibition was 2.28% (inactive) in test [5] (parasite line A) and 5.15% (inactive) in test [5] (parasite line B).
With `C[C@@H]1CN(c2c(F)c(N)c3c(=O)c(C(=O)O)cn(C4CC4)c3c2F)C[C@H](C)N1`, the Potency result in [1], in [2] and in test [3] was “inactive” each time. In addition, the figures for the Z-AUC in test [4], in test [4] (setting [7]) and in test [4] (measured here: PEO4 Z-AUC) were 1.35 (inactive), 1.39 and 1.15, respectively. The z-score amounted to 1.8 in test [6] (setting [8]), 2.67 in [6] (setting [9]) and 1.6 in [6] (setting [10]).
In the case of `CCCOc1ccc(C(=O)OCCN(CC)CC)cc1N`, the Potency result in test [1] was “inactive”. Moreover, the Potency in [2] is 14.8 µM (active).
For `CS(=O)(=O)c1ccc([C@@H](O)[C@@H](CO)NC(=O)C(Cl)Cl)cc1`, in test [1], the Potency entry is “inactive”. Moreover, in [2], the Potency is 11.8 µM (active).
With `CO[C@@]12[C@H](COC(N)=O)C3=C(C(=O)C(C)=C(N)C3=O)N1C[C@@H]1N[C@@H]12`, the Potency is 26.4 µM (active) in test [1], 2.96 µM (active) in test [2] and 6.62 µM (active) in test [3]. Moreover, the Z-AUC is 0.952 (inactive) in [4], 0.894 in test [4] (setting [7]) and 1.04 in test [4] (measured here: PEO4 Z-AUC).

Source of the values: PubChem BioAssay (NCATS).
